From PubChem BioAssay
In the library only some 1.5% were active in any assay of this set; here they are far more common.
E-sel TNF inh: TNF alpha driven E-selectin expression inhibition | inhibition, % at 2 µM | HUVEC TNFa-induced E-selectin immunofluorescence, high content | actives 0.71% (n = 120,000);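 active = inhibition above the batch mean plus 3 SD, and confirmed as a hit on visual image review, cut at about 43% in these data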;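 also: 0% = TNF-stimulated DMSO wells and 100% = unstimulated control wells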
MRP-1 activ: activators of MRP-1. H69AR cells + doxorubicin, viability rescue, CellTiter-Glo. viability increase, % at 10 µM. actives 0.61% (n = 140,000). AID 799;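 active = viability gain under doxorubicin at or above a set limit, the compound median plus 3 SD, cut at about 4.7% in these data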;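 also: MRP-1 overexpressing cells given doxorubicin 25 µM after compound pretreatment; 18-22 h compound pretreatment then 72 h with doxorubicin before readout; 0% = doxorubicin-only wells and 100% = vehicle-treated cells without doxorubicin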
MRP reversal: MRP-mediated drug resistance reversal | H69AR cells + 2 uM doxorubicin, CellTiter-Glo, 72 h | AID 602 | differential viability (reversal), % at 10 µM | actives 0.04% (n = 85,000);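 active = viability drop by adding the cancer drug above about 55%, with treated viability meeting a 40% cutoff, limit read from the data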;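 also: viability without doxorubicin minus viability with 2 µM doxorubicin for each compound; larger differential means the compound sensitizes cells more to doxorubicin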
VCAM1 TNFa inh: reduces TNF alpha induced VCAM1 expression in HUVEC; HUVEC TNFa-induced VCAM-1 immunofluorescence, high-content imaging; inhibition, % at 2 µM; actives 0.48% (n = 95,000);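 active = inhibition above the batch mean plus 3 SD, with images confirmed as a hit by eye, cut at about 37% in these data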;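 also: 0% = TNF-stimulated DMSO wells and 100% = unstimulated control wells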
F-actin modifier: alters cytoskeleton assembly in HUVEC cells | inhibition, % at 2 µM | HUVEC TNFa F-actin phalloidin imaging, high content | actives 0.18% (n = 91,000);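 active = inhibition above the batch mean plus 3 SD and confirmed as a hit by visual image inspection, cut at about 30% in these data, passing the limit was not always enough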
* hit, by the source's call; x = no result shown.

SMILES | E-sel TNF inh | MRP-1 activ | MRP reversal | VCAM1 TNFa inh | F-actin modifier
O=C(O)C(=O)/C(=C\c1cccc2ccccc12)c1ccc2ccccc2n1 | 2 | -1 | -39 | 3 | -11
N#CCCN(C(=O)COC(=O)c1ccc(S(=O)(=O)Nc2ccccc2)cc1)c1ccccc1 | 4 | -2 | x | x | x
CCOc1ccc(Cn2nnc(C(=O)NCCc3ccccc3)c2N)cc1 | -6 | 7.8* | 0 | 2 | 12
N#Cc1c(-c2ccccc2)nc(SCC(=O)N(c2ccccc2)c2ccccc2)[nH]c1=O | 30 | 7.5* | x | x | x
O=C1CCCc2c1[nH]c1ccc(Cl)cc21 | 0 | 2 | 15 | 76* | -36
CCN(CC)S(=O)(=O)c1ccc(NC(=O)CSc2nnc(-c3ccc(F)cc3)o2)cc1 | 61* | -2 | -4 | -11 | -8
COC(=O)CCc1c(C)[nH]c(C(=O)OCc2ccccc2)c1C | x | 5.1* | -4 | 13 | 1
Cc1ccc(-c2nnc3ccc(SCC(=O)Nc4cc(C)on4)nn23)cc1 | -12 | -1 | -9 | 5 | 66*
O=C(CN(Cc1ccccc1Cl)C(=O)c1ccc(CN2CCOCC2)o1)NCC1CCCO1 (stereo not given) | -7 | -1 | 4 | 6 | 30
CCn1cc(C(=S)N2CCC(C(N)=O)CC2)c2ccccc21 | -9 | x | x | x | x
CCOc1cc(C(=O)Nc2cccc3ncccc23)cc(OCC)c1OCC | x | -1 | 11 | 18 | 53*
CC(=O)c1cccc(NC(=S)NC(=O)CC(C)(C)C)c1 | -28 | -5 | x | 22 | -10
Cn1c(NCc2ccccc2)nc2c1c(=O)n(Cc1ccc(Br)cc1)c(=O)n2C | x | 0 | 19 | 14 | 4
Cc1ccc(NC2=CC(=O)OC(C)C2)cc1 (stereo not given) | 12 | 1 | x | 4 | 15
COc1ccc(-c2nnc(SCC(=O)N3CCCc4ccccc43)o2)cc1OC | -14 | 0 | -35 | -5 | 34*
COc1ccc(C(=O)Nc2ccc(N3CCOCC3)cc2)cc1OC | x | 0 | 9 | 25 | -9
Cc1ccccc1-n1nnnc1SCc1cc(=O)n2ccsc2n1 | -25 | x | x | x | x
O=C(O)C[CH2][Ge](=[O])[O][Ge](=[O])[CH2]CC(=O)O | x | x | -17 | x | x
Cc1cc(NC(=O)CSc2nc(-c3ccco3)cc(C(F)(F)F)n2)no1 | -2 | -5 | x | 53* | -10
Cc1c(Br)c([N+](=O)[O-])nn1CC(=O)Nc1ccc(C(C)C)cc1 | -6 | x | x | x | x
O=c1c(N=Nc2ccc(O)cc2)c(-c2ccccc2)[nH]n1-c1ccc([N+](=O)[O-])cc1 | -29 | x | x | x | x
CCC(=O)N1CCN=C1SCc1ccc(Cl)cc1 | 16 | 3 | 0 | 4 | -29
C=C(C)C(=O)NC1=NN(c2ccccc2)C(=O)C1 | 6 | 6.0* | x | x | x
O=C(c1ccc(Cl)cc1)N1CCCC(c2ccccc2)=N1 | 100* | -1 | x | 16 | 15
CCOC(=O)Cc1csc(NC(=O)COc2ccc(OC)cc2)n1 | 91* | -3 | 1 | -9 | 10
SMILES | E-sel TNF inh | MRP-1 activ | MRP reversal | VCAM1 TNFa inh | F-actin modifier
O=c1[nH]c2cccnc2n1Cc1ccccc1 | -9 | 1 | -3 | -8 | 35*
O=C1/C(=C/c2cccs2)N=C(c2cccs2)N1Nc1ccccc1 | 10 | 2 | 3 | 0 | x
COc1ccccc1NS(=O)(=O)c1cc(NC(=O)c2ccc(Cl)nc2)ccc1Cl | -4 | -3 | x | x | x
Cc1ccc(S(=O)(=O)Nc2cc(C(=O)NCCN3CCCC3)ccc2N2CCCCC2)cc1 | x | -5 | 23 | 74* | -20
CC(C)Oc1ccc(/C=N/NC(=O)C(CSCc2ccccc2)NC(=O)c2ccc([N+](=O)[O-])cc2)cc1 (stereo not given) | 96* | -2 | -9 | 16 | -9
COC(=O)c1sc(NC(=O)CCCn2nc([N+](=O)[O-])cc2C)c(C(=O)OC)c1C | -1 | 0 | x | x | x
Fc1ccccc1SCc1nnc(-c2ccccc2Br)o1 | 68* | x | x | x | x
CC(=O)c1cccc(Nc2nc(-c3cccc([N+](=O)[O-])c3)cs2)c1 | -17 | -6 | x | 39* | -6
COC(=O)c1ccc(COc2cc(O)c3c(c2)OC(C)(C)CC3=O)cc1 | -37 | 6.1* | 6 | -5 | -9
CCOC(=O)c1sc(Nc2nc3c(OC)cccc3s2)cc1C | x | -1 | x | x | x
CCc1cccc(NC(=O)c2ccc(NS(=O)(=O)c3c(C)noc3C)cc2)c1 | 1 | -2 | x | 8 | 16
COCCNC(=O)c1ccc(N(C)S(=O)(=O)c2ccc(OC)c(OC)c2)cc1 | 100* | -2 | 1 | -39 | -2
N#C/C(=C\c1cc(Cl)ccc1O)C(=O)NC1CCCCC1 | x | 0 | x | -13 | -17
Cc1ccc(NC(=O)CCSc2nnnn2-c2ccc3c(c2)OCO3)cc1C | -22 | 6.2* | 14 | -11 | 17
CC(C)(C)NS(=O)(=O)c1ccc(CCC(=O)NCc2ccc3c(c2)OCO3)cc1 | 14 | -1 | 9 | -10 | 11
CCOC(=O)CN1C(=O)C(Sc2n[nH]c(-c3ccccc3)n2)CCc2ccccc21 (stereo not given) | 18 | 0 | x | -11 | 4
CCOc1ccccc1N1CCN(C(=O)c2cccc(-c3ccc(O)cc3)c2)CC1 | 2 | -2 | -13 | 44* | 23
O=C(O)CCn1c2c(c3ccccc31)CCCC2 | 28 | -1 | -7 | 14 | 1
O=[N+]([O-])c1ccc(O)c(N=Cc2sc3ccccc3c2O)c1 | -24 | 5.5* | x | x | x
O=C(O)CCC(NC(=O)OCc1ccccc1)C(=O)O (stereo not given) | 3 | -2 | -11 | -4 | -8
CCOc1ccc(C(=O)N/N=C/c2ccccc2[N+](=O)[O-])cc1 | 9 | 2 | x | x | x
CC(NC(=O)C12CC3CC(CC(C3)C1)C2)c1ccc2c(c1)OCCO2 (stereo not given) | 11 | 6.9* | 18 | -6 | -16
CCOc1ccccc1N1CCN(C(=O)c2ccncc2)CC1 | -5 | -1 | x | -10 | 0
N#C/C(=N\Nc1ccc(Cl)cc1)C(=N)N1CCCCC1 | -4 | 0 | 3 | -2 | 4
Fc1ccc(C2CC(c3ccccc3)n3ncnc3N2)cc1 (stereo not given) | -15 | -2 | -5 | 16 | 2
SMILES | E-sel TNF inh | MRP-1 activ | MRP reversal | VCAM1 TNFa inh | F-actin modifier
COc1ccc(OC)c(NC(=O)COC(=O)CCCN2C(=O)c3ccccc3C2=O)c1 | x | 1 | x | x | x
CCOC(=O)CN(C(=O)CSc1nnc(COc2ccc(OC)cc2)n1C)c1ccccc1 | -11 | 5.6* | -12 | -6 | 24
Cc1ccc(NC(=O)C2CCCN(S(=O)(=O)c3c(C)noc3C)C2)nc1 (stereo not given) | 65* | -2 | x | -16 | 33
O=C(Nc1cc(Cl)ccc1O)c1snnc1-c1ccccc1 | 8 | -6 | x | -4 | -14
N#Cc1c(-c2ccccc2)nc(SCC(=O)Nc2ccccc2)[nH]c1=O | x | 9.6* | x | x | x
CCOC(=O)N1CCN(C(=O)COc2cccc3c2CCN(Cc2ccccc2C)C3=O)CC1 | 21 | -2 | x | x | x
O=C(OCCNC(=O)c1ccc2ccccc2n1)c1ccc(F)cc1 | -13 | 0 | 8 | -9 | -9
CN=C(Nc1cc(C)nn1CCC#N)c1ccccc1F | 5 | -1 | -5 | 3 | 67*
CCOC(=O)C1=C(C)N=C2SC(CC)C(=O)N2C1c1cccc(F)c1 (stereo not given) | x | 6.3* | 4 | 16 | x
O=C(CCc1ccccc1)N/N=C/c1cc(Br)ccc1O | x | 6.4* | x | x | x
CC1C/C(=C/c2cccn2C)C(=O)/C(=C/c2cccn2C)C1 (stereo not given) | -18 | -5 | 8 | -8 | 5
O=C(/C=C/c1ccc2c(c1)OCO2)Nc1nc2ccccc2s1 | 62* | -6 | x | x | x
